Screening data (PubChem)
Pf growth 48h – inhibits P. falciparum growth in the first generation, 48 h; P. falciparum luciferase growth in erythrocytes, 48 h; Potency, µM (highest dose often 28.7 µM), hits mostly inhibitors; 310,000 compounds, 5.9% hits; AID 504832
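Parasite viability was followed by luminescence of a genomically integrated firefly luciferase. Cultures held 0.1% parasitemia at 2% hematocrit (final), incubated under 5% CO2 at 37 C.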
RE007 growth inh – less growth of the S. pombe RE007 Vpr strain. Potency, µM (series often up to 92.2 µM), hits mostly inhibitors. S. pombe RE007 Vpr strain, BacTiter-Glo ATP luminescence, 24 h. 360,000 compounds, 0.21% hits; active means well fitted falling curve with a large enough effect; inconclusive means small, poorly fitted or top-dose-only effect; inactive means no such curve, though single readings can be large or run the other way; further: nearly all actives have a fitted effect of over 50% in size
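Fission yeast RE007 carrying one integrated HIV-1 vpr copy, seeded at OD 0.01 in PMG+AL medium with 23 nL pinned compound. Grown 24 h at 30 degrees; viability read by BacTiter-Glo luminescence after 5 min.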
Pf growth 96h – P. falciparum growth inhibition at 96 hours. 320,000 compounds, 6.9% hits. P. falciparum luciferase reporter growth, 96 h. Potency, µM (top dose mostly 28.7 µM), actives largely listed as inhibitors
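Luminescence readout: decreased luciferase signal marks inhibited growth of reporter-expressing P. falciparum in infected red cells (2% hematocrit, 0.05% parasitemia final), exposed to compound two generations (96 h, 37 C, 5% CO2).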
NS1 function inh – blocks influenza NS1 protein function | 270,000 compounds, 0.4% hits | AID 2326 | Potency, µM (highest dose often 46.1 µM); calls by dose curve; further: actives are rising curves; nearly all actives have a fitted effect of over 50% in size
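Recovery from NS1-induced slow growth read by OD600 in budding yeast switched to galactose assay medium (pH 6.0, -URA) at 1:100 dilution. Compound 23 nl per well; the matching strain lacking NS1 serves as control.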
SARS PLP yeast – blocks SARS-CoV papain-like protease in a yeast assay; S. cerevisiae expressing SARS-CoV PLpro, growth rescue; Potency, µM (top dose mostly 32.9 µM), hits mostly activators; 330,000 compounds, 0.19% hits; calls by dose curve; further: nearly all actives have a fitted effect of over 55% in size
Of the large screens only hits and unclear results are named; the others gave an inactive call; ! = repeats disagree. This is a sample that favours compounds with a hit; in the whole collection about 9.5% have one here. Unless noted, the call rests on the fitted dose curve; in most records, active means well fitted inhibition curve with a large enough effect; inconclusive means small, poorly fitted or top-dose-only effect, or another doubt; inactive means no such curve, though single readings can be large or run the other way.

O=C1Nc2ccccc2N2CCCC12 (configuration not stated)	Pf growth 48h inconclusive, Pf growth 96h inconclusive (no result: RE007 growth inh)
CC(=O)n1cc([C@H]2C=C(C(=O)NCc3ccccc3)O[C@@H](OCCCCO)C2)c2ccccc21	Pf growth 48h 5.86µM, Pf growth 96h inconclusive
CCOC(=O)c1cc(-c2ccccc2)n(CCC(=O)N2CCN(c3ccccn3)CC2)c1C	Pf growth 48h inconclusive, Pf growth 96h 13µM
CCCCOc1ccc(NC(=O)CN2CCN(C(=O)OCC)CC2)cc1	Pf growth 48h 9.3µM, Pf growth 96h inconclusive
CCOC(=O)c1c(C)n(Cc2ccco2)c2c1cc(O)c1ccccc12	Pf growth 48h 3.7µM (no result: Pf growth 96h)
O=C(O)c1ccc2c(c1)C(=O)N(CCc1c[nH]c3ccccc13)C2=O	none
Clc1ccc([C@@H](OCCN2CCCCC2)c2ccccc2)cc1	Pf growth 48h inconclusive, Pf growth 96h 3.2µM (no result: RE007 growth inh, NS1 function inh, SARS PLP yeast)
CCOC(=O)C1CCN(Cc2cc(C(C)C)c(O)c(C(C)C)c2)CC1	Pf growth 48h inconclusive, Pf growth 96h 0.41µM
CCN1CCN(Cc2c(O)ccc3c2O/C(=C\c2ccccc2)C3=O)CC1	Pf growth 48h inconclusive, Pf growth 96h 11.7µM
CCCn1c(SCC(=O)NC2CCCCC2)nnc1-c1ccccn1	none (no result: NS1 function inh)
N#Cc1ccc(N/N=C/c2cn(-c3ccccc3)nc2-c2ccccc2)c([N+](=O)[O-])c1	Pf growth 48h inconclusive, Pf growth 96h 0.52µM
Cc1ccc2[nH]c(C(=O)N3CCN(C(c4ccccc4)c4ccccc4)CC3)cc2c1	Pf growth 48h 2.6µM, Pf growth 96h inconclusive
Cn1c(=O)c2c(nc(N/N=C/c3ccncc3)n2Cc2ccccc2)n(C)c1=O	Pf growth 48h inconclusive, Pf growth 96h inconclusive
Cc1ccc(NC(=O)COc2coc(CN3CCN(c4ccccc4)CC3)cc2=O)cc1	Pf growth 48h inconclusive, Pf growth 96h 4.7µM (no result: NS1 function inh)
CCOc1ccc(C2C(C#N)=C(N)SC(N)=C2C#N)cc1OCC	Pf growth 48h inconclusive
Cc1cccc(NC(=O)c2cc(S(=O)(=O)N3CCCC3)cn2C)c1	none
CCOc1ccccc1N1CCN(C(=O)C2=CC=CN3CCS(=O)(=O)N=C23)CC1	none (no result: NS1 function inh)
COC(=O)c1ccc(NC(=O)c2ccc3c(c2)NC(=O)C2CCCN32)cc1 (configuration not stated)	Pf growth 48h 8.28µM, Pf growth 96h 7.38µM (no result: RE007 growth inh, NS1 function inh)
COc1cc(C(=O)N2CCN(c3cccc(C)c3C)CC2)cc(OC)c1OC	Pf growth 48h inconclusive, Pf growth 96h 10µM
CCN(CC)CCN(Cc1cc2cccc(C)c2[nH]c1=O)C(=S)Nc1ccccc1	Pf growth 48h 12µM
CC1(C(=O)Nc2cccc3cccnc23)CCN1Cc1ccc(-c2ccccc2)o1 (configuration not stated)	none (no result: Pf growth 48h, Pf growth 96h, NS1 function inh, SARS PLP yeast)
CC1CN(C(=O)COC(=O)Cc2ccc(Cl)cc2)CC(C)O1 (configuration not stated)	Pf growth 48h inconclusive (no result: NS1 function inh)
COc1cc(/C=N/n2nnnc2N)ccc1OC(C)=O	none
C=CCNC1=C(Cl)C(=O)c2ccccc2C1=O	Pf growth 48h 2.9µM, RE007 growth inh 20µM
COc1ccc(C2N(Cc3ccccc3)CC(=O)N2/N=C(\C)c2ccccc2)cc1 (configuration not stated)	none
O=C(CSc1ccc(Cl)cc1)Nc1ccccc1N1CCN(C(=O)c2ccc(Cl)cc2)CC1	Pf growth 48h 4.1µM, Pf growth 96h inconclusive, NS1 function inh inconclusive
CN1C[C@H](C(=O)N[C@@]2(C)O[C@@]3(O)[C@H]4CCCN4C(=O)[C@@H](Cc4ccccc4)N3C2=O)C=C2c3cccc4[nH]cc(c34)C[C@@H]21	none (no result: Pf growth 48h, RE007 growth inh, Pf growth 96h, SARS PLP yeast)
CCOC(=O)C1CCN(C(=O)/C=C/c2ccc3c(c2)OCO3)CC1	none
Nc1cccc2c(=O)c3ccccc3[nH]c12	Pf growth 48h 1.9µM, Pf growth 96h 1.9µM
CC(=O)COc1ccc2c(c1C)O/C(=C\c1ccco1)C2=O	RE007 growth inh inconclusive
CCc1cccc(CC)c1-n1c(SCC(=O)N2CCc3ccccc3C2)nnc1-c1cccnc1	Pf growth 48h 12µM, Pf growth 96h 6.6µM
Cc1cc(O)c(CN2CCN(S(=O)(=O)c3cccs3)CC2)cc1C(C)C	Pf growth 48h 1.7µM, Pf growth 96h 4.1µM (no result: NS1 function inh)
CCCS(=O)(=O)NC(=O)C1(C)CCN(C(=O)c2ccccc2OC(C)=O)C1 (configuration not stated)	none (no result: Pf growth 48h, Pf growth 96h, NS1 function inh, SARS PLP yeast)
Cc1cccc(CN2C(=O)c3ccccc3S(=O)(=O)c3ccc(C(=O)NCCCN4CCCC4)cc32)c1	Pf growth 48h 10µM, Pf growth 96h inconclusive
Cc1cc(Nc2ccc3ccccc3c2)n2ncnc2n1	Pf growth 48h 0.13µM
CCCCC1=CC2=CC(=O)C(C)(OC(=O)CC)C(=O)C2=CN1Cc1ccccc1 (configuration not stated)	Pf growth 48h inconclusive, Pf growth 96h inconclusive
CCOc1ccc(CCNC(=O)c2cccc(S(=O)(=O)N3CC(C)OC(C)C3)c2)cc1OCC (configuration not stated)	Pf growth 48h 9.28µM, Pf growth 96h 10.4µM (no result: NS1 function inh)
C=CC(=O)Nc1cccc(Nc2nc(N[C@H]3CC[C@H](N(C)C)CC3)nc3c2ncn3C(C)C)c1	none (no result: Pf growth 48h, Pf growth 96h, NS1 function inh, SARS PLP yeast)
Cc1cc(C2(c3cc(C)c(O)c(C(=O)O)c3)OS(=O)(=O)c3ccccc32)cc(C(=O)O)c1O	none (no result: Pf growth 48h, RE007 growth inh, Pf growth 96h, SARS PLP yeast)
CC(C)C[C@H]1C(=O)N2CCC[C@H]2[C@]2(O)O[C@](NC(=O)[C@@H]3C=C4c5cccc6[nH]cc(c56)C[C@H]4N(C)C3)(C(C)C)C(=O)N12	Pf growth 48h 2.9µM, Pf growth 96h 3.7µM (no result: NS1 function inh, SARS PLP yeast)
CN(CC(=O)Nc1ccc(F)cc1)C(=O)CN1C(=O)c2ccccc2C1=O	Pf growth 96h inconclusive (no result: NS1 function inh)
CCN(CC)CCCOC(=O)C(OC)(c1ccccc1)c1ccccc1	none (no result: Pf growth 48h)
CCOC(=O)C1CCN(C(=O)Nc2cc(Cl)cc(Cl)c2)CC1	none
Cc1ccccc1-c1cnc2c(c1)C(=O)N([C@@H](C)CO)C[C@@H](C)[C@H](CN(C)Cc1ccccc1F)O2	none (no result: Pf growth 48h, Pf growth 96h, NS1 function inh, SARS PLP yeast)
CCOc1ccc(CCNC(=O)c2ccc3c(c2)NC(=O)C2CCCN32)cc1OCC (configuration not stated)	Pf growth 48h 5.22µM, Pf growth 96h 9.28µM (no result: RE007 growth inh)
O=C(NCCCN1CCOCC1)C(Sc1ccccc1)c1ccccc1 (configuration not stated)	Pf growth 96h 7.38µM
CCN(C)c1ccc(/C=N\n2nnnc2N)cc1	Pf growth 96h 2.6µM, SARS PLP yeast inconclusive
CSC1=C(C#N)C2(CCCC2)C(C#N)=C(N)N1	Pf growth 48h inconclusive (no result: RE007 growth inh)
Cc1ccc(/C=C2\Oc3c(ccc(O)c3CN3CCN(C)CC3)C2=O)cc1	Pf growth 48h inconclusive, Pf growth 96h inconclusive (no result: NS1 function inh)
CCOC(=O)C1CCCN(C(=O)c2cn(CC(C)C)c(=O)c3cc(OC)c(OC)cc23)C1 (configuration not stated)	Pf growth 48h inconclusive
O=C(NCCN1CCCC1)c1ccc2c(c1)N(Cc1cccc(Cl)c1)C(=O)c1ccccc1S2(=O)=O	Pf growth 48h 8.3µM
Cc1cc2c(c(=O)n1Cc1cccnc1)C(c1ccccc1)C(C#N)=C(N)O2 (configuration not stated)	Pf growth 48h inconclusive
COc1ccc(NC(=O)CN2CCN(C3c4ccccc4-c4ccccc43)CC2)c(OC)c1	Pf growth 48h inconclusive
Cc1ccc(C(=O)OC(C)C(=O)NC2CCCCC2)cc1S(=O)(=O)N1CCCCC1 (configuration not stated)	Pf growth 48h 7.4µM, Pf growth 96h inconclusive (no result: NS1 function inh)
COc1ccc2[nH]c(=O)c(CN(C(=O)C3CCCO3)c3cccc(C)c3)cc2c1 (configuration not stated)	Pf growth 96h 8.3µM (no result: RE007 growth inh)
CCCCNc1nc(-c2ccccc2)nc(-n2ccnc2)n1	none (no result: Pf growth 48h)
CC[N+](C)(CC)CCCOC(=O)C(O)(c1ccccc1)C1CCCCC1 (configuration not stated)	Pf growth 48h 4.15µM
O=C(Cc1ccc([N+](=O)[O-])cc1)OCc1c(F)cccc1Cl	none
